Test in all cases: qHTS profiling for inhibitors of Plasmodium falciparum proliferation (AID 504749); further: nearly all actives have a fitted effect of over 60% in size
What all share (details): P. falciparum in erythrocytes, SYBR Green DNA, 72 h; series mostly up to 28.7 µM
(In general: Quantitative high-throughput screening tests each substance at several concentrations.)

In assay [1] the test system is ATS189. Put shortly: (§1)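 Readout was DNA-dye fluorescence from lysed cultures, ex 485/em 535 nm. Parasitized red cells had grown 72 h with compound; data scaled between 0.29 uM artemisinin and DMSO wells and corrected using vehicle-only plates.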
Assay [2] concerns ATS95. Summed up: as §1
Assay [3] deals with C2A. Summed up: as §1
Assay [4] deals with CP185. Summed up: as §1
Assay [5] deals with CP191. Summed up:
as §1

Assay [6] has as its system CP192. Summed up: as §1
For assay [7], the system named is CP194. Summed up: as §1
Assay [8] deals with CP201. Put shortly: as §1
Assay [9] deals with CP203. Put shortly: as §1
Assay [10] concerns CP211. Summed up: as §1
Assay [11] concerns CP215. Summed up:
as §1

Assay [12] deals with CP217. Put shortly:
as §1

The test system of assay [13] is CP237. Summed up:
as §1

For assay [14], the system named is CP238. Summed up:
as §1

Assay [15] deals with CP247. Summed up: as §1
The test system of assay [16] is CP250. Summed up: as §1
Assay [17] relates to CP252. Summed up: as §1
Assay [18] has as its system CP256. Summed up: as §1
For assay [19], the system named is CP260. Put shortly:
as §1

Assay [20] relates to CP262. Summed up: as §1

Eleven compounds from PubChem BioAssay (NCATS) can be followed below.

The structures appear in SMILES notation. Records with an inconclusive call do not appear. Active and inactive are the calls of the source. The call rests on the fitted dose curve; in most records, active means well fitted inhibition curve with a large enough effect; inconclusive means small, poorly fitted or top-dose-only effect; inactive means flat fitted curve, though single readings scatter.
Potency means the concentration at half of the fitted maximal effect.

Consider `c1ccc(CC2=NCCN2)cc1`, for which the Potency result in assay [1], in assay [2], in [3], in [4], in assay [5] and in assay [6] was “inactive” in each case. The Potency entry in assay [7], in [8], in [9], in assay [10], in [11] and in [12] was “inactive” throughout. The Potency result in assay [13], in [14], in assay [15], in assay [16], in assay [17] and in assay [18] was “inactive” throughout. Besides, the Potency result in assay [19] and in assay [20] was “inactive” each time.
Turning to `CCCc1ncc(C[n+]2ccccc2C)c(N)n1`, the Potency entry in assay [1], in assay [2], in assay [3], in assay [4], in assay [5] and in [6] was “inactive” throughout. Moreover, the Potency result in assay [7], in [8], in [9], in [10], in assay [12] and in assay [13] was “inactive” in each case. The Potency result in assay [14], in assay [15], in assay [16], in assay [17], in assay [18] and in assay [19] was “inactive” each time.
Consider `N#CCC(=O)NN`, for which the Potency result in [1], in [2], in assay [3], in [4], in assay [5] and in assay [6] was “inactive” each time. The Potency entry in assay [7], in assay [8], in [9], in assay [10], in assay [12] and in assay [13] was “inactive” in each case. Further, the Potency entry in [14], in [15], in assay [16], in assay [17], in assay [18] and in [19] was “inactive” in each case. In [20], the Potency entry was “inactive”.
Regarding `O=C1C(=O)c2ccccc2C(O)=C1C1CCC(c2ccc(Cl)cc2)CC1` (stereo not drawn), the Potency was 0.0028 µM (active) in assay [1]; 0.004 µM (active) in assay [2]; 0.0079 µM (active) in [3]; 0.0035 µM (active) in [4]; 0.0028 µM (active) in assay [5]; 0.0051 µM (active) in [6]. Besides, the Potency in assay [7] was 0.0057 µM (active); in assay [8], 0.0064 µM (active); in assay [9] it was 0.0064 µM (active); in [10], 0.0057 µM (active); in assay [12], 0.0014 µM (active); in [13], 0.0011 µM (active). Besides, the Potency in assay [14] is 0.005 µM (active); in [15], 0.0022 µM (active); in [16] it was 0.0028 µM (active); in [17] it was 0.0032 µM (active); in assay [18], 0.0016 µM (active); in assay [19] it was 0.0008 µM (active).
In the case of `C[N+]1(CC2COC(c3ccccc3)(C3CCCCC3)O2)CCCCC1` (stereo not drawn), the Potency in [1] is 8.91 µM (active); in [2], 6.31 µM (active); in assay [3], 10 µM (active); in [4], 5.01 µM (active); in assay [5] it was 5.62 µM (active); in assay [6], 4.78 µM (active). The Potency in [7] is 6.01 µM (active); in [8], 10.7 µM (active); in assay [9] it was 4.78 µM (active); in assay [10], 4.78 µM (active); in assay [11], 5.36 µM (active); in assay [12] it was 8.91 µM (active). Further, the Potency in assay [13] is 7.08 µM (active); in assay [14], 7.08 µM (active); in assay [17], 10 µM (active); in assay [18], 10 µM (active); in assay [19], 4.47 µM (active); in assay [20] it was 5.36 µM (active).
Take `C#C[C@]1(O)CC[C@H]2[C@@H]3CCC4=CC(=O)CC[C@@H]4[C@H]3CC[C@@]21CC`: the Potency result in [1], in [2], in assay [3], in [4], in assay [5] and in assay [6] was “inactive” each time. Besides, the Potency result in assay [7], in assay [8], in assay [9], in assay [10], in assay [11] and in assay [12] was “inactive” throughout. In addition, the Potency entry in assay [14], in assay [15], in [16], in assay [17], in assay [18] and in [20] was “inactive” in each case. For the same compound, the Potency in assay [13] was 6.31 µM (active).
Regarding `COc1ccccc1N1CCN(CCCCNC(=O)c2ccc(-c3ccc(C(C)=O)cc3)cc2)CC1`, the Potency entry in assay [1], in assay [2], in assay [3], in assay [4], in assay [5] and in assay [6] was “inactive” in each case. For the same compound, the Potency result in assay [7], in assay [8], in [9], in assay [10], in assay [11] and in assay [12] was “inactive” in each case. The Potency entry in assay [14], in assay [15], in [16], in assay [17], in assay [18] and in [19] was “inactive” each time. Besides, in [20], the Potency entry was “inactive”.
For `COc1ccc(CCN(C)CCCN2CCc3cc(OC)c(OC)cc3CC2=O)cc1OC`, the Potency entry in [1], in assay [2], in [3], in assay [4], in assay [5] and in assay [6] was “inactive” in each case. In addition, the Potency result in [7], in assay [8], in assay [9], in [10], in assay [11] and in [12] was “inactive” in each case. Moreover, the Potency result in assay [14], in assay [16], in assay [17] and in assay [20] was “inactive” each time.
Turning to `Cc1cccc(C)c1NC(=O)CN1CCCC1`, the Potency result in assay [1], in assay [2], in [3], in assay [4], in [5] and in [6] was “inactive” each time. The Potency entry in [7], in assay [8], in assay [9], in assay [10], in assay [11] and in assay [12] was “inactive” throughout. The Potency entry in [14], in assay [15], in assay [17], in assay [18], in assay [19] and in [20] was “inactive” each time.
On to `Cc1cccc(C)c1NC(=O)CN1CCCCCC1`, for which the Potency result in assay [1], in assay [2], in [3], in [4], in [5] and in assay [6] was “inactive” each time. In addition, the Potency entry in assay [7], in [8], in [9], in [10], in [11] and in assay [12] was “inactive” each time. Moreover, the Potency result in [14], in [15], in [16], in assay [17], in [18] and in assay [19] was “inactive” throughout. Besides, the Potency entry in assay [20] is “inactive”.
Turning to `Nc1ccc(S(=O)(=O)Nc2cnc3ccccc3n2)cc1`, the Potency result in [1], in assay [2], in [3], in assay [4], in assay [5] and in assay [6] was “inactive” in each case. The Potency result in [7], in assay [8], in [9], in assay [10], in assay [12] and in assay [13] was “inactive” in each case. The Potency result in [14], in [15], in assay [16], in assay [17], in [18] and in [19] was “inactive” in each case. For the same compound, in [20], the Potency result is “inactive”.
